# Several values for one entry are separate records, joined by “and”; a condition that tells them apart may be missing. Identical values can stand only once. Inconclusive results are not listed. A call without a number means that no potency is given here. More than one record can exist for a structure, and the calls need not agree. Activity calls are given as the source filed them. Unless noted, the call rests on the fitted dose curve; in most records, active means well fitted curve in the direction sought with a large enough effect in the repeat runs; inconclusive means weak or mixed curves; inactive means no such curve, though single readings can be large; an effect the other way counts as inactive or inconclusive.
# Assays:
# [1] = A CellTox Green Cytotoxicity Assay to monitor cytotoxicity in HepG2 cells - 8 hour (AID 1224890); further: nearly all actives have a fitted effect of over 45% in size; further: potency means the concentration at half of the fitted maximal effect
# In short: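 HepG2 cells were seeded together with the CellTox Green dye at 600 cells/well, left 5 h at 37 C/5% CO2, then given compounds in DMSO. Fluorescence from dye bound to dead-cell DNA was read repeatedly over 40 h of treatment at 37 C.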
# [2] = qHTS assay to identify small molecule antagonists of the estrogen receptor alpha (ER-alpha) signaling pathway using the BG1 cell line in the presence of 0.1 nM 17-beta-estradiol - cell viability counter screen (AID 1259241); further: nearly all actives have a fitted effect of over 40% in size; further: potency means the concentration at half of the fitted maximal effect
# In short: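 Viability in VM7Luc4E2 cells after 22 hr compound exposure under 0.1 nM 17beta-estradiol stimulation, by CellTiter-Fluor.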
# [3] = target: Estrogen receptor (Homo sapiens) (UniProt P03372); test: qHTS assay to identify small molecule antagonists of the estrogen receptor alpha (ER-alpha) signaling pathway using the BG1 cell line in the presence of 0.1 nM 17-beta-estradiol (AID 1259244); further: nearly all actives have a fitted effect of over 50% in size; further: potency means the concentration at half of the fitted maximal effect
# Estrogen receptor (Homo sapiens), sequence (P03372 whole entry, looked up): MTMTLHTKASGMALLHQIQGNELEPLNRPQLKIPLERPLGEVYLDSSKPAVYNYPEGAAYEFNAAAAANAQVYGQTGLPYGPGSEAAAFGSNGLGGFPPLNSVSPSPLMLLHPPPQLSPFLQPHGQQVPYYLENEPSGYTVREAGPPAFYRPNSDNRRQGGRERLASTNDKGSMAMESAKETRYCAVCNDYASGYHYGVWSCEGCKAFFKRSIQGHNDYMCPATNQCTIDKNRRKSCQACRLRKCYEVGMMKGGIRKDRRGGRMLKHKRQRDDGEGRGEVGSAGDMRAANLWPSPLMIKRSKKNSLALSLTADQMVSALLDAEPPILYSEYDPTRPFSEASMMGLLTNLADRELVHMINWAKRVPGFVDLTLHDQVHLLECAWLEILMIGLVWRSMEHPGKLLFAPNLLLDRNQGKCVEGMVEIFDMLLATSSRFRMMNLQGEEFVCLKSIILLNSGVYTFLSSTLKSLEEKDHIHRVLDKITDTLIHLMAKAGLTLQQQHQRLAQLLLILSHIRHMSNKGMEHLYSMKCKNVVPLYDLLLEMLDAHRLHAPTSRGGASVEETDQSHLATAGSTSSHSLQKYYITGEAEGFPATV
# In short: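 VM7Luc4E2 cells (endogenous full-length ER-alpha, stable 4xERE-luciferase) were grown 5 days in phenol red-free medium with charcoal-stripped FBS, then exposed 22 h at 37C to compounds plus 0.1 nM (final) 17beta-estradiol; ONE-Glo luminescence read-out.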
# [4] = qHTS assay to identify small molecule HDAC inhibitors (AID 1259364); further: nearly all actives have a fitted effect of over 45% in size; further: potency means the concentration at half of the fitted maximal effect
# In short: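 Wild-type HCT-116 cells were plated overnight, exposed to compounds for 2 h at 37 °C, then given HDAC-Glo class I/II luminogenic reagent for 30 min at room temperature before luminescence was read.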
# [5] = qHTS assay to identify small molecule HDAC inhibitors - cell viability counter screen (AID 1259365); further: series mostly up to about 92 µM; nearly all actives have a fitted effect of over 50% in size
# In short: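 Cytotoxicity was gauged in wild-type HCT-116 cells after a brief 2hr treatment with DMSO-dissolved compounds at 37C and 5% CO2, using CellTiter-Glo luminescence developed for 30min at room temperature.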
# [6] = qHTS assay to identify small molecule antagonists of the sonic hedgehog signaling (Shh) pathway - cell viability counter screen (AID 1259367); further: nearly all actives have a fitted effect of over 55% in size; further: potency means the concentration at half of the fitted maximal effect
# In short: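 Cells: 3T3 Gli1-Luc, 2,000/well, 4 hr pre-incubation. Compounds in DMSO, then conditioned medium. Incubation 24 hr, 37C, 5% CO2. CellTiter-Fluor at 23 hr, 1 hr, fluorescence.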
# [7] = qHTS assay to identify small molecule agonists of the sonic hedgehog signaling (Shh) pathway (AID 1259368; calls by dose curve; further: nearly all actives have a fitted effect of over 15% in size; further: potency means the concentration at half of the fitted maximal effect; on activity change: series mostly up to about 92 µM)
# In short: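 NIH/3T3-derived 3T3Gli1-Luc cells carrying a stably integrated Gli1 response element–firefly luciferase reporter were plated, left 4 hr at 37 C, then given compounds in DMSO for 24 hr. Luminescence was read 30 min after adding luciferase reagent.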
# [8] = qHTS assay to identify small molecule antagonists of the sonic hedgehog signaling (Shh) pathway (AID 1259369; calls by dose curve; further: nearly all actives have a fitted effect of over 45% in size; further: potency means the concentration at half of the fitted maximal effect)
# In short: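 NIH/3T3-derived 3T3Gli1-Luc cells with stably integrated Gli1-Luc reporter were preincubated 4hr at 37 C, then given compounds in DMSO plus Shh conditioned medium and incubated 24hr. Firefly luciferase luminescence read after 30min reagent at room temperature.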
# [9] = target: Estrogen receptor beta (Homo sapiens) (UniProt Q92731); test: qHTS assay to identify small molecule agonists of the estrogen receptor beta (ER-beta) signaling pathway (AID 1259377; active means well fitted activation curve with a large enough effect in the signal ratio in the repeat runs, not every such curve was filed as active; the % refers to the signal ratio)
# Estrogen receptor beta (Homo sapiens), sequence (Q92731 whole entry, looked up): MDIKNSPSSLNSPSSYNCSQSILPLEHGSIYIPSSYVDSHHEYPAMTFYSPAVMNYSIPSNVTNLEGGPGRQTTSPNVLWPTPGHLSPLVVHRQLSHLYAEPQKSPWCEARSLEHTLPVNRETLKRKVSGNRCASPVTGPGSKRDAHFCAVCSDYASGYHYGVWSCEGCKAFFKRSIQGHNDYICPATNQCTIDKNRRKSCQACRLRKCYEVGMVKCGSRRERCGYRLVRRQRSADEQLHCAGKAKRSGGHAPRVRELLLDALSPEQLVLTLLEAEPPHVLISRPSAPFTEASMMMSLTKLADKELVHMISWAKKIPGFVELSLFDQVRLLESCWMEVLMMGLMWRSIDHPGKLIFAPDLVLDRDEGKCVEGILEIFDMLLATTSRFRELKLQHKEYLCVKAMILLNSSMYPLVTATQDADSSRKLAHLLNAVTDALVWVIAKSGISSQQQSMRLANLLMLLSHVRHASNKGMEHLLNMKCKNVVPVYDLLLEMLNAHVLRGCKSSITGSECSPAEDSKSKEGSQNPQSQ
# In short: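 Measured by fluorescence intensity from a B/G FRET beta-lactamase substrate (2 h, room temperature) in ER-beta-UAS-bla HEK293T cells treated with DMSO-dissolved compounds for 16 hr at 37C and 5% CO2.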
# [10] = qHTS assay to identify small molecule agonists of the androgen receptor (AR) signaling pathway in the presence of an antagonist - cell viability counter screen (AID 1259379); further: nearly all actives have a fitted effect of over 25% in size; further: potency means the concentration at half of the fitted maximal effect
# In short: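 MDA-kb2 human breast carcinoma cells (stable MMTV-luciferase, AR/GR responsive) were seeded 3,000 cells/well, pre-incubated 5 hr at 37C without CO2, then given 3.0uM nilutamide and compounds at 15 concentrations for 16 hr. Viability was read by CellTiter-Fluor fluorescence.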
# [11] = qHTS assay to identify small molecule agonists of the estrogen receptor beta (ER-beta) signaling pathway - cell viability counter screen (AID 1259380); further: nearly all actives have a fitted effect of over 30% in size; further: potency means the concentration at half of the fitted maximal effect
# In short: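 ER-beta-UAS-bla HEK293T cells in medium with 2% charcoal-stripped FBS were preincubated 6 hr at 37C, dosed with compound in DMSO for 16 hr, then after the bla read, CellTiter-Glo was added for 30 min at room temperature; luminescence recorded.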
# [12] = qHTS assay to identify small molecule antagonists of the estrogen receptor beta (ER-beta) signaling pathway - cell viability counter screen (AID 1259382); further: nearly all actives have a fitted effect of over 55% in size; further: potency means the concentration at half of the fitted maximal effect
# In short: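 ER-beta-UAS-bla HEK293T cells (2,000/well, 2% charcoal-stripped FBS) were pre-incubated 6 hr at 37C, then given compound plus 1nM final 17-beta-estradiol for 16 hr. Viability was read in the same wells by CellTiter-Glo luminescence after 30 min at room temperature.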
# [13] = qHTS assay to identify small molecule agonists or antagonists of the thyroid stimulating hormone receptor (TSHR) signaling pathway - wild type cell line counter screen (AID 1259384; calls by dose curve)
# In short: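 Counter screen in untransfected Hek293: compounds (15-point titration, triplicate) plus phosphodiesterase inhibitor Ro20-1724 added after 18 h plating; 30 min RT. Intracellular cAMP via competitive d2/cryptate immunoassay, 1 h incubation.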
# [14] = qHTS assay to identify small molecule phospholipidosis (PLD) inducers (AID 1259344; active means well fitted curve in the direction sought with a large enough effect; an effect the other way counts as inactive or inconclusive)
# In short: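 Phospholipidosis is scored by imaging LipidTOX-stained pits in HepG2 cells exposed to compound for 24 h at 37 C; pit counts and integrated intensities per well and per cell serve as outputs.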
# [15] = qHTS assay to identify small molecule agonists of the sonic hedgehog signaling (Shh) pathway - cell viability counter screen (AID 1259366); further: nearly all actives have a fitted effect of over 50% in size
# In short: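 Stable Gli1-Luc NIH/3T3 clone, 2,000 cells/well. Compound exposure 24hr at 37C. Read-out: CellTiter-Fluor fluorescence.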
# [16] = target: Estrogen receptor beta (Homo sapiens) (UniProt Q92731); test: qHTS assay to identify small molecule antagonists of the estrogen receptor beta (ER-beta) signaling pathway (AID 1259378; active means well fitted inhibition curve with a large enough effect in the signal ratio in the repeat runs, not every such curve was filed as active; the % refers to the signal ratio)
# In short: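 Antagonist mode: compounds added to beta-lactamase reporter HEK293T ER-beta-UAS cells stimulated with E2 (1nM final), 16 hr at 37C. LiveBLAzer B/G FRET substrate, 2 hours room temperature, fluorescence read-out.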
# [17] = target: Estrogen receptor (Homo sapiens) (UniProt P03372); test: qHTS assay to identify small molecule agonists of the estrogen receptor alpha (ER-alpha) signaling pathway in the presence of an antagonist (AID 1259383; calls by dose curve; further: top concentration of the series differs between compounds; nearly all actives have a fitted effect of over 15% in size)
# In short: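 VM7Luc4E2 cells (endogenous full-length ER-alpha, 4×ERE-luciferase) were precultured 5 days in phenol red-free medium with 10% charcoal-stripped FBS, given 10.0nM ICI-182,780 (final), then treated with compounds at 15 concentrations for 22hr at 37C; luminescence read with ONE-Glo.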
SMILES,Potency [1],Potency [2],Potency [3],Potency [4],outcome [5],Potency [6],Potency [7],Potency [8],Potency [9],Potency [10],Potency [11],Potency [12],outcome [13],Potency [14],Potency [15],Potency [16],Potency [17],"activity, negative = inhibition [16]",cAMP activity change [13]
CCCCCCCCCCCO,inactive,inactive,inactive,inactive,inactive,inactive,inactive,inactive,inactive,inactive,inactive,inactive,inactive,–,–,–,–,–,–
COc1cccc2c1C(=O)c1c(O)c3c(c(O)c1C2=O)C[C@@](O)(C(=O)CO)C[C@@H]3O[C@H]1C[C@H](N)[C@H](O)[C@H](C)O1,inactive,11.9 µM (active),inactive,inactive and 11.9 µM (active),inactive,967 nM (active) and 6.68 µM (active),inactive,38.5 nM (active) and 531 nM (active),inactive,15.3 µM (active) and 11.9 µM (active),inactive and 473 nM (active),inactive,inactive,inactive,–,–,–,–,–
CCCCCCCCCC(=O)OC,inactive,inactive,–,inactive,inactive,inactive,inactive,inactive,inactive,inactive,inactive,inactive,inactive,–,inactive,–,–,–,–
O=C(COc1ccc(Cl)cc1)N1CCN(Cc2ccc3c(c2)OCO3)CC1,inactive,inactive,48.6 µM (active) and 29.8 µM (active),inactive,inactive,inactive,inactive,17.2 µM (active) and 18.8 µM (active),–,–,–,inactive,inactive,inactive,–,–,–,–,–
O=C(c1ccc(OCCN2CCCCC2)cc1)c1c(-c2ccc(O)cc2)sc2cc(O)ccc12,inactive,–,–,inactive,inactive,24.4 µM (active) and 30.6 µM (active),inactive,–,–,61.2 µM (active) and 61.1 µM (active) and 26.6 µM (active),54.5 µM (active) and 34.4 µM (active) and 23.7 µM (active),54.5 µM (active) and 26.6 µM (active),–,inactive,–,–,–,–,–
NNc1ccc(C(=O)O)cc1,inactive,inactive,–,2.47 µM (active) and 6.93 µM (active),inactive,inactive,5.5 µM (active),–,inactive,–,inactive,inactive,inactive,–,inactive,inactive,–,–,–
O=c1oc(=O)c2cc3c(=O)oc(=O)c3cc12,inactive,inactive,–,inactive,inactive,inactive,inactive,inactive,inactive,inactive,inactive,inactive,–,–,–,–,–,–,–
O=CCCCC=O,inactive,inactive,inactive,inactive,inactive,inactive,inactive,inactive,–,–,inactive,inactive,–,inactive,inactive,–,inactive,–,–
c1cc(N(CC2CO2)CC2CO2)ccc1OCC1CO1 (stereo not drawn),inactive,inactive,inactive,inactive,inactive,27.3 µM (active),inactive,–,–,–,inactive,inactive,inactive,–,–,–,–,–,–
CC(C)(C)NC(=O)[C@H]1CC[C@H]2[C@@H]3CC[C@H]4NC(=O)C=C[C@]4(C)[C@H]3CC[C@]12C,inactive,inactive,inactive,inactive,inactive,inactive,inactive,–,–,inactive,–,inactive,–,inactive,–,–,inactive,–,–
c1cc(-c2ccncc2)ccn1,inactive,inactive,inactive,inactive,inactive,inactive,inactive,–,inactive,inactive,inactive,inactive,inactive,–,–,–,inactive,–,–
CN(C)C(=N)N=C(N)N,inactive,inactive,–,inactive,inactive,inactive,inactive,inactive,–,inactive,inactive,inactive,inactive,inactive,inactive,–,–,–,–
CC(=O)Oc1ccccc1C(=O)Nc1ncc([N+](=O)[O-])s1,inactive,16.8 µM (active),inactive,197 nM (active) and 473 nM (active),inactive,24.8 µM (active) and 26.6 µM (active),inactive,9.88 µM (active) and 18.8 µM (active),–,22.1 µM (active) and 13.3 µM (active),12.4 µM (active) and 7.5 µM (active),22.1 µM (active),inactive,inactive,–,–,inactive,–,–
Cc1cc2nc3c(=O)[nH]c(=O)nc-3n(C[C@H](O)[C@H](O)[C@H](O)CO)c2cc1C,43.2 µM (active) and 40.5 µM (active) and 11.7 µM (active),–,–,inactive,inactive,–,inactive,inactive,inactive,–,inactive,inactive,–,inactive,–,–,–,-6.01% [at 19 µM] (inactive),-5.16% [at 18.9 µM] (inactive)

# Reference: PubChem BioAssay (Tox21)
